# RmlCD inh mix: inhibitors of RmlC and RmlD coupled enzymes; inhibition, % at 5.5 µM; RmlC/RmlD coupled enzyme inhibition, 384-well mixture HTS; AID 1532; 110,000 tested, 0.39% active; in the data active = inhibition above about 30%, passing the limit was not always enough
# RT RNaseH block: inhibitors of HIV-1 reverse transcriptase RNase H; inhibition, % at 10 µM; RT-RNase H RNA/DNA duplex cleavage, fluorescence; 65,000 tested, 1.9% active; P04585; in the data active = inhibition above about 50%
# * = called active by the depositor; ? = inconclusive; . = no result given. Shown is part of a subset that was picked to be rich in hits.
SMILES,RmlCD inh mix,RT RNaseH block
CCOC(=O)c1cc(-c2ccccc2)sc1N,.,65*
O=C(NCN1C(=O)C2C3C=CC(C3)C2C1=O)Nc1nccs1 (stereo unspecified),-6,55*
CC(C)n1c(SCCCc2ccccc2)nc2c1c(=O)[nH]c(=O)n2C,-1,56*
Cc1cc2nc3n(c2cc1C)CC1CC(C(=O)NCc2ccco2)N(C)C31 (stereo unspecified),8,.
O=C(Nc1sc2c(c1C(=O)O)CCC2)c1cccs1,.,-1
S=C(c1ccc(N2CCCC2)cc1)N1CCCCC1,8,6
CCc1cc2c(-c3ccccc3)cc(=O)oc2c(CN2CCOCC2)c1O,-6,-15
Cc1cc(OC(=O)c2ccco2)c2c3c(c(=O)oc2c1)CCC3,-129,-4
COc1ccc(Cc2nc(-c3ccc(-n4cccc4)cc3)no2)cc1OC,-7,-53
COc1ccccc1/C=c1\sc2nc(-c3ccncc3)nn2c1=O,.,-13
CCOc1ccc(-c2nn3c(-c4ccc(OC)cc4)nnc3s2)cc1,.,-1
CCOC(=O)/C=C/S(=O)(=O)c1ccc(NC(C)=O)cc1,?,50*
CC(=O)/C(CN1CCCCC1)=N\O,1,-10
O=c1cc(O)c2ccc(O)cc2o1,104,.
CCc1ccc(NC(=O)c2ccc3c(c2)C(=O)N(CCOC)C3Nc2ccc(CC)cc2)cc1 (stereo unspecified),9,.
CCOC(=O)Cc1cnc(NC(=O)NC(C(=O)OCC)(c2ccccc2)C(F)(F)F)s1 (stereo unspecified),-9,1
O=c1[nH]c(Cn2nnc(-c3ccccc3)n2)nc2scc(-c3ccccc3)c12,-15,53*
C[C@H]1CC[C@]2(O[C@@H](CCO)C[C@H](O)[C@H]2O)O1,-461,.
COc1ccccc1-c1c(C)oc2cc(OC(=O)c3ccco3)ccc2c1=O,32*,-4
COc1cc(C(=S)N2CCCC2)cc(Cl)c1O,-18,71*
CCOC(=O)c1c(NC(=O)c2ccco2)sc2c1CCCCC2,-4,-46
CCOc1ccc(-c2nc(C#N)c(NCC3CCCO3)o2)cc1 (stereo unspecified),5,.
CCOc1ccc2cc(C#N)c(SCC(=O)NC(C)CC)nc2c1 (stereo unspecified),-1,58*
Cc1c(C)c2cc(Cl)c(O)c(CN3CCCC(C)C3)c2oc1=O (stereo unspecified),112*,-1
COCCCn1c2nc3ccccc3nc2c2c(=O)n(Cc3ccccc3Cl)cnc21,75*,16
SMILES,RmlCD inh mix,RT RNaseH block
N#Cc1nc(-c2ccc(OCc3ccccc3)cc2)oc1N1CCC(C(N)=O)CC1,.,45
CCC(NC(=O)NCc1cccnc1)(C(F)(F)F)C(F)(F)F,-8,2
Nc1c(C(=O)NC2CCCCC2)c2nc3ccccc3nc2n1/N=C/c1ccco1,.,6
C=CCOC(=O)CC(NC(=O)c1ccccc1)c1ccccc1 (stereo unspecified),-12,-6
O=C1NC(Nc2nccs2)(C(F)(F)F)C(=O)N1CCc1ccccc1 (stereo unspecified),-7,18
CCOC(=O)c1cc(OC(=O)c2cccs2)n(-c2ccccc2)n1,-8,50*
CCOC(=O)C1=C(C)N(CCCC(=O)O)C(=O)NC1c1ccc2ccccc2c1 (stereo unspecified),0,.
COc1ccc(Cc2nn3c(-c4cc(OC)c(OC)c(OC)c4)nnc3s2)cc1,-49,54*
Cc1ccc(CNC(=O)C2CC3Cn4c(nc5cc(Cl)c(Cl)cc54)C3N2C)o1 (stereo unspecified),0,.
COCCNC(=O)c1c(N)n(Cc2ccco2)c2nc3ccccc3nc12,19,.
C(=C\c1ccccc1)/CSc1nnc(-c2cccnc2)o1,14,-30
COc1ccc(OC)c(C2CC(=O)N3CN(c4cccc(Cl)c4)CSC3=C2C#N)c1 (stereo unspecified),-11,-8
CCCCCn1c(=O)c(C(=O)Nc2ccncc2)c(O)c2ccccc21,.,83*
O=c1nc2s/c(=C\c3ccco3)c(=O)n2nc1Cc1ccc(F)cc1,-11,53*
C[C@H](NC(CCc1ccccc1)C(=O)O)C(=O)N1CCC[C@H]1C(=O)O (stereo partly specified),-10,.
CCOC(=O)N1CCN(c2cc3[nH]c(=S)[nH]c3cc2F)CC1,-10,61*
CC1(C)CC(=O)C2=C(C1)Oc1nc3ccccc3cc1C2C(C#N)C#N (stereo unspecified),8,8
COCCN1C(=O)C(=O)/C(=C(/O)c2ccc(OCC(C)C)cc2)C1c1cccnc1 (stereo unspecified),.,1
O=C(Nc1ccc2nc(-c3cccs3)c(-c3cccs3)nc2c1)N1CCOCC1,-205,3
COc1ccc(-c2cn3c(C)c(C(=O)Nc4cccc(C)n4)sc3n2)cc1,-11,51*
Cc1cc(C)n2nc(C(=O)NCc3ccccc3)nc2n1,-7,.
Cc1ccc(C)c(S(=O)(=O)Nc2ccc3sc(C)nc3c2)c1,-1,.
Cc1cc(C)c(Cn2c(=O)n(CCCC(=O)NCc3ccco3)c(=O)c3ccccc32)c(C)c1,-13,80*
CCOC(=O)c1c(C)n(C)c2c(C)cc(O)c(OC(=O)CC)c12,9,56*
CC(=O)C1=C(C)NC(SCC(=O)c2ccc(F)cc2)=C(C#N)C1c1ccco1 (stereo unspecified),7,-7

# Assay outcomes (PubChem BioAssay)
